Bioassay records (PubChem BioAssay)
PLC-gamma1 inh = PLC-gamma1 (human) inhibition, primary screen; P19174; inhibition, % at 12.2 µM; purified PLC-gamma1, fluorogenic substrate, fluorescence; hit rate 0.84% among 370,000; AID 720700; in the data active = inhibition above about 9.5%
PLCb3 inh = PLC-beta3 (human) inhibition, primary screen; Q01970; Purified PLC-beta3, fluorogenic substrate, fluorescence; inhibition, % at 12.2 µM; hit rate 0.18% among 370,000; AID 720704; in the data active = inhibition above about 11%
LEDGF integ inh = blocks HIV-1 LEDGF/p75-dependent DNA integration | hit rate 0.64% among 370,000 | TR-FRET IN-LEDGF/p75 DNA integration, Eu/Cy5 | inhibition, % at 3.7 µM;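 active = inhibition above the screen-wide mean plus 3 SD, cut at about 13% in these data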;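 note: signal is the Cy5 over europium emission ratio at 671 and 618 nm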
UHRF1 binding = blocks human UHRF1 binding to methylated DNA; hit rate 0.75% among 370,000; UHRF1 binding to methylated oligo, TR-FRET; inhibition, % at 4.4 µM; in the data active = inhibition above about 21%;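 note: UHRF1 SRA domain binding a hemimethylated CpG hairpin DNA probe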
Target sequence (Q96T88 whole entry, looked up, the tested form may be a part): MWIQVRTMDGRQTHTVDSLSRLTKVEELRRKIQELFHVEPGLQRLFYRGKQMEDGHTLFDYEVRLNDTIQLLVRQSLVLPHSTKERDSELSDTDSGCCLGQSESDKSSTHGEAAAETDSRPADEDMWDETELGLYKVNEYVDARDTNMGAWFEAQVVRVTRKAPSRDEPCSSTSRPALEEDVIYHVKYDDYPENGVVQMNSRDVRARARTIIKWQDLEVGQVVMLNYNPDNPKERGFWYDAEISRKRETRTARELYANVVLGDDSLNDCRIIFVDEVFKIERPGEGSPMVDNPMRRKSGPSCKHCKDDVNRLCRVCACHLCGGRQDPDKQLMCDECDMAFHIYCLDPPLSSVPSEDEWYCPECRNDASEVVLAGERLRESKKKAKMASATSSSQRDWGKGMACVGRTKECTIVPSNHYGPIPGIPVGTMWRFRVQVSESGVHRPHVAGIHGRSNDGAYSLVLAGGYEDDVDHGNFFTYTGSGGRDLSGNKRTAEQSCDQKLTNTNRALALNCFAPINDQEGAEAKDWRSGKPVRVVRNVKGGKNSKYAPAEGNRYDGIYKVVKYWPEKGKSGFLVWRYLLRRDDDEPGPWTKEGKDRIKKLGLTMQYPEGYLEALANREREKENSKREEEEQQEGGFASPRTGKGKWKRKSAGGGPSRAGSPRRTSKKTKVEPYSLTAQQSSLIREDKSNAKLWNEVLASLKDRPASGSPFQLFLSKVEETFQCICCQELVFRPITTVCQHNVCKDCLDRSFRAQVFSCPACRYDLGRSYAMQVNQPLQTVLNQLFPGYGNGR
MBD2 DNA inh = inhibitors of human MBD2 binding to methylated oligonucleotide. hit rate 0.31% among 370,000. Q9UBB5. inhibition, % at 4.4 µM. TR-FRET; in the data active = inhibition above about 13%
IN multimer act = activates HIV-1 integrase multimerization in LEDGF counter-screen. shares compounds with LEDGF integ inh. TR-FRET HIV-1 integrase multimerization, biochemical. activation, % at 7.7 µM. hit rate 17% among 2,000. AID 1053131; in the data active = activation above about 8.9%
TRFRET interf = optically interferes with TR-FRET readout in LEDGF counter-screen. shares compounds with LEDGF integ inh. TR-FRET optical interference counterscreen, HIV-1 IN multimerization. inhibition, % at 7.7 µM. 2,000 tested, under 10 active;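 active = inhibition above the mean over all tested compounds plus 3 SD, which no compound reached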
IN-LEDGF confirm = LEDGF/p75-dependent HIV-1 integration inhibition, confirmation. TR-FRET LEDGF/p75-dependent HIV-1 integration, biochemical. hit rate 36% among 2,000. inhibition, % at 3.7 µM. shares compounds with LEDGF integ inh; in the data active = inhibition above about 14%
Large screens that a line does not name were inactive (follow-up assays come after a bar, where shown). Most compounds without a hit are left out; they make up all but 2.4% or so of the library.

O=C1OC(c2ccccc2)=N/C1=C\C=C\c1ccco1	LEDGF integ inh 40.8, UHRF1 binding 32.2 | IN multimer act inactive | TRFRET interf inactive | IN-LEDGF confirm inactive
COc1ccc(C)cc1N(CC(=O)O)S(=O)(=O)c1ccc(C)cc1	none
CNc1ccc(Br)cc(C(=O)/C=C/c2cccc(Cl)c2Cl)c1=O	LEDGF integ inh 15 | IN multimer act inactive | TRFRET interf inactive | IN-LEDGF confirm 21
COc1ccc(N2C(=O)CC(NCC#N)C2=O)cc1 (stereo not drawn)	none
O=C(COC(=O)c1sc2ccccc2c1Cl)NCC1CCCCC1	LEDGF integ inh 16 | IN multimer act inactive | TRFRET interf inactive | IN-LEDGF confirm inactive
C[C@H]1COc2cc(Br)ccc2S(=O)(=O)N1Cc1cn(Cc2ccccc2)nn1	none
CC(=O)c1ccc2c(c1)C1C=CCC1C(C(=O)O)N2 (stereo not drawn)	PLC-gamma1 inh 12.2, LEDGF integ inh 89.6, UHRF1 binding 92.8, MBD2 DNA inh 103.8 | IN multimer act 52.7 | TRFRET interf inactive | IN-LEDGF confirm 76.6
CCn1c(=O)n(CC(=O)N2CCCC2)c(=O)c2ccccc21	none
CCOC(=O)c1oc2c(C)c(O)ccc2c(=O)c1-c1nncn1-c1ccccc1	none
Cc1ccnc(N2CCC(C(=O)NNC(=O)c3ccccc3)CC2)n1	none
Cc1ccc(C(=O)N2CCN(S(=O)(=O)c3ccc(C)cc3)CC2)cc1	none
CCOC(=O)c1ccc(NC2OC(=O)c3ccccc32)cc1 (stereo not drawn)	LEDGF integ inh 20 | IN multimer act inactive | TRFRET interf inactive | IN-LEDGF confirm inactive
CCC[C@H]1[C@@H](OC(=O)NC2CCCCC2)CC[C@@]23CCCN2C(=O)CCC[C@@H]13	none
O=C(OCCN1CCN(C2CN(Cc3cn(Cc4ccccc4F)nn3)S(=O)(=O)C2)CC1)c1cc2ccccc2o1 (stereo not drawn)	none
COc1ccc(NC(=O)COc2ccc(/C=N/NC(=O)c3cccnc3)cc2OC)cc1	none
Cc1ccc(C(=O)Nc2ccc(F)cc2)o1	none
CCCCCN1CCCCC(NC(=O)c2cccc(C(F)(F)F)c2)C1=O (stereo not drawn)	none
COc1ccc(NC(=O)CN(C)S(=O)(=O)c2ccccc2)c([N+](=O)[O-])c1	none
Oc1ccc(/C=N/Nc2ncnc3c2ncn3Cc2ccccc2)cc1O	LEDGF integ inh 17.9 | IN multimer act 57.2 | TRFRET interf inactive | IN-LEDGF confirm 66.0
COc1cc(N)c2ncccc2c1Br	LEDGF integ inh 28.6 | IN multimer act inactive | TRFRET interf inactive | IN-LEDGF confirm inactive
O=C(NNC(=O)C1CCCCC1)c1ccc(Br)cc1	LEDGF integ inh 14.6 | IN multimer act inactive | TRFRET interf inactive | IN-LEDGF confirm inactive
Cc1cc(SCC(=O)c2ccc(O)c(O)c2)n2nc(C)c(-c3ccccc3)c2n1	LEDGF integ inh 17.1 | IN multimer act inactive | TRFRET interf inactive | IN-LEDGF confirm inactive
COc1ccc([C@H]2C[C@H](O)[C@@H](n3cc(COC(=O)c4ccccc4)nn3)CN2CC2CCCCC2)cc1	LEDGF integ inh 28.5 | IN multimer act inactive | TRFRET interf inactive | IN-LEDGF confirm inactive
CCCCNC(=O)O[C@H]1CC[C@@]23CCCN2C(=O)CCC[C@H]3C1	none
CC(C)[C@@H]1Cc2[nH]n(C)c(=O)c2[C@H](c2ccc(F)cc2)O1	LEDGF integ inh 87 | IN multimer act inactive | TRFRET interf inactive | IN-LEDGF confirm inactive
COc1ccc(-c2csc(NC(=O)c3cccs3)c2C(=O)O)cc1OC	LEDGF integ inh 17.9 | IN multimer act inactive | TRFRET interf inactive | IN-LEDGF confirm inactive
O=C1C=C(O)c2[nH]c(=O)ccc2C1=O	LEDGF integ inh 26.2 | IN multimer act 29.9 | TRFRET interf inactive | IN-LEDGF confirm 51.3
CCCCN(C)CCNC(=O)c1nn(-c2ccc(OC)cc2)c(=O)c2c1c1ccccc1n2C	none
COc1ccc(C(=O)NCC(=O)Nc2ccc(-c3ccccc3)cc2)cc1	LEDGF integ inh 18.0 | IN multimer act 11.2 | TRFRET interf inactive | IN-LEDGF confirm inactive
COc1cc(N)c2ncccc2c1SC	LEDGF integ inh 16.3 | IN multimer act inactive | TRFRET interf inactive | IN-LEDGF confirm 14.3
O=c1cc(-c2ccc(F)cc2)[nH][nH]1	LEDGF integ inh 17.2 | IN multimer act inactive | TRFRET interf inactive | IN-LEDGF confirm 16.8
COc1ccccc1/C=C\C(=O)NCC(=O)N/N=C/c1ccc(O)cc1O	LEDGF integ inh 16.2 | IN multimer act inactive | TRFRET interf inactive | IN-LEDGF confirm inactive
CC1OC2CC(=O)OC2C2=C1C(=O)c1c(O)cccc1C2=O (stereo not drawn)	LEDGF integ inh 19 | IN multimer act inactive | TRFRET interf inactive | IN-LEDGF confirm 41
Cc1nnc(N/N=C\c2ccc(-c3cccc(C(=O)O)c3)o2)n1N	LEDGF integ inh 52.7 | IN multimer act inactive | TRFRET interf inactive | IN-LEDGF confirm inactive
C[C@@H]1C(=O)N2N=Cc3cc4ccccc4cc3[C@H]2N2N=Cc3cc4ccccc4cc3[C@@H]12	none
CCNC(=S)N(Cc1ccccc1)Cc1nc2ccccc2c(=O)[nH]1	LEDGF integ inh 69.6 | IN multimer act inactive | TRFRET interf inactive | IN-LEDGF confirm inactive
CCN1CCN(c2cc(C)c3cc(NC(=S)N4CCOCC4)ccc3n2)CC1	LEDGF integ inh 21.1 | IN multimer act inactive | TRFRET interf inactive | IN-LEDGF confirm inactive
COC(=O)CSc1nnc(-c2ccc(NS(=O)(=O)c3c(C(C)C)cc(C(C)C)cc3C(C)C)cc2)o1	none
CC(=O)Nc1c(-c2ccc(C)cc2)nc2ncccn12	none
CCOc1ccc(C(=O)Oc2cc(C)[nH]c(=O)c2[N+](=O)[O-])cc1	none
O=C1CC(SC(=S)C2CCCC2=O)C(=O)N1 (stereo not drawn)	PLC-gamma1 inh 12, LEDGF integ inh 24, UHRF1 binding 54, MBD2 DNA inh 17 | IN multimer act inactive | TRFRET interf inactive | IN-LEDGF confirm 22
Oc1ccc(-c2cn3c(n2)SCC3)cc1O	LEDGF integ inh 52.1 | IN multimer act 72.4 | TRFRET interf inactive | IN-LEDGF confirm 58.5
C[C@@H]1CCN(C2CC2)S(=O)(=O)c2ccc(N3CCC[C@@H]3CO)cc2O1	none
Cc1cc(/C=C2\SC(=S)NC2=O)c(C)[nH]1	LEDGF integ inh 34 | IN multimer act 12 | TRFRET interf inactive | IN-LEDGF confirm inactive
Cn1c(NC(=O)c2ccccc2)nc(Cc2ccccc2)c1-c1ccccc1	LEDGF integ inh 23 | IN multimer act inactive | TRFRET interf inactive | IN-LEDGF confirm 31
Cn1c(=O)c(C(=O)c2ccc(S(C)(=O)=O)c(Cl)c2Cl)c(O)c2ccccc21	LEDGF integ inh 37.8 | IN multimer act inactive | TRFRET interf inactive | IN-LEDGF confirm inactive
